Inconclusive results are not listed. Active and inactive are the calls of the source. Rule for the calls: active = hit-call score of the fitted dose curve at least 0.9, where 1 is the maximum; inconclusive = response in the unintended direction; inactive = score below 0.9.

This assay can be described thus: Tanguay_ZF_120hpf_BRAI_legacy: (Legacy) Oregon State University Tanguay Lab 120 Hour Post-fertilization zebrafish Assay for Brain Malformation (AID 2283641). The procedure: Tanguay_ZF_120hpf_legacy is a whole embryo, multiplexed endpoint assay using zebrafish larvae exposed for 120 hours post fertilization on a 96-well plate.Tanguay_ZF_120hpf_BRAI_legacy is one of one assay component(s) measured or calculated from the Tanguay_ZF_120hpf_legacy assay. It is designed to make measurements of zebrafish development as detected with brightfield microscopy of developing zebrafish embryos.Data from the assay component Tanguay_ZF_120hpf_BRAI_legacy was analyzed into 1 assay endpoints. This assay endpoint, Tanguay_ZF_120hpf_BRAI_legacy, was analyzed in the positive analysis fitting direction relative to DMSO as the negative control and baseline of activity. Using a type of morphology reporter, gain-of-signal activity can be used to understand changes in developmentals as they relate to the whole embryo. To generalize the intended target to other relatable targets, this assay endpoint is annotated to the zebrafish development intended target family, where the subfamily is brain morphogenesis.
Zebrafish husbandry: Tropical 5D wild-type adult zebrafish were housed in at an approximate density of 1000 per 100 gallon tank at the Sinnhuber Aquatic Research Laboratory, Oregon State University, Corvallis, OR. Each tank was kept at standard laboratory conditions of 28C on a 14-h light/10-h dark photoperiod in fish water consisting of reverse osmosis water supplemented with a commercially available salt (Instant Ocean). Spawning funnels were placed into the tanks the night prior, and embryos were collected and staged. […] Ten microliters of each row of dilution plate 2 was added to 2 exposure plates. The final DMSO concentration used was 0.64% (vol/vol). Thirty-two embryos were also exposed to 5uM trimethyltin chloride (positive control). Plates were sealed to prevent evaporation and foil covered to reduce light exposure and kept in a 28C incubator. Embryos were statically exposed until 120 hpf. At 24 hpf, embryos were assessed for photomotor response using a custom photomotor response analysis tool (PRAT) and for developmental toxicity endpoints (MO24: mortality at 24 hpf, DP: developmental progression, SM: spontaneous movement, and NC: notochord distortion). At 120 hpf, locomotor activity was measured using Viewpoint Zebralab and assessed for 18 endpoints. Zebrafish acquisition and analysis program (ZAAP), a custom program designed to inventory, acquire, and manage zebrafish data, was used to collect developmental endpoints as either present or absent (i.e., binary responses were recorded). If mortality occurred for an embryo (at either 24 or 120 hpf), the non-mortality endpoints were not measured.
On to `CC1=C(C(=O)Nc2ccccc2)SCCO1`, for which the compound was classed as inactive.

For `CCCCC(CC)COC(=O)c1ccccc1C(=O)OCC(CC)CCCC` (stereo not given), the outcome was inactive. `CCON=C(CC)C1=C(O)CC(c2c(C)cc(C)cc2C)CC1=O` (stereo not given): the compound was classed as inactive. As to `CCNc1nc(Cl)nc(NC(C)C)n1`, the call was inactive.

Turning to `COP(N)(=O)SC` (stereo not given), the outcome was inactive. As a reminder, the AC50 is the concentration giving half of the maximal activity seen. For `CCOC(=O)C(Cl)Cc1cc(-n2nc(C)n(C(F)F)c2=O)c(F)cc1Cl` (stereo not given), the AC50 was 2.91 µM (active). For the compound `CC(C)C1(C)N=C(c2nc3ccccc3cc2C(=O)O)NC1=O` (stereo not given), the call was inactive.

Take `Fc1ccc(Oc2ccnc3cc(Cl)cc(Cl)c23)cc1`: the outcome was inactive. As for `CS/C(C)=N/OC(=O)N(C)SN(C)C(=O)O/N=C(\C)SC`, the compound was called inactive. Take `N#Cc1cc(Br)c(O)c(Br)c1`: the outcome was inactive. Take `CC(Oc1ccc(Cl)cc1Cl)C(=O)O` (stereo not given): the outcome was inactive. Consider `CC(C)(C)c1ccc(CSc2cnn(C(C)(C)C)c(=O)c2Cl)cc1`, for which the call was inactive.

For the compound `COc1ccc(C(c2ccc(OC)cc2)C(Cl)(Cl)Cl)cc1`, the result was inactive. As to `CC(C)Oc1cc(-n2nc(C(C)(C)C)oc2=O)c(Cl)cc1Cl`, the compound was classed as inactive. As for `COC(=O)C(C)Oc1ccc(Oc2ccc(Cl)cc2Cl)cc1` (stereo not given), the call was inactive. Consider `O=C(O)COc1nc(Cl)c(Cl)cc1Cl`, for which the compound was called inactive. With `C=CCC1=C(C)[C@@H](OC(=O)[C@@H]2[C@@H](C=C(C)C)C2(C)C)CC1=O`, the call was inactive. For the compound `CCNc1nc(Cl)nc(NCC)n1`, the result was inactive. On the same count and under the same terms, next, `C=CCC1=C(C)C(OC(=O)C2C(C=C(C)C)C2(C)C)CC1=O` (stereo not given): “inactive”. On the same count and under the same terms, next, `CCCCNC(=O)OCC#CI`: “inactive”; `COP(=S)(OC)Oc1nc(Cl)c(Cl)cc1Cl`: “inactive”; `COC(=O)c1ccccc1C(=O)OC`: “inactive”.

For the compound `CNC(=S)S`, the outcome was inactive. On to `Cc1ccc(-c2c(Cl)nc(C#N)n2S(=O)(=O)N(C)C)cc1`, for which the compound was classed as inactive. Turning to `CCCC1COC(Cn2cncn2)(c2ccc(Cl)cc2Cl)O1` (stereo not given), the AC50 was 30.2 µM (active). `O=C(Nc1ccccc1)Nc1ccnc(Cl)c1`: the compound was classed as inactive.

As to `C=CC1(C)OC(=O)N(c2cc(Cl)cc(Cl)c2)C1=O` (stereo not given), the result was inactive. Still for that read-out and setting: with `CCCN(CCC)c1c([N+](=O)[O-])cc(S(N)(=O)=O)cc1[N+](=O)[O-]` the entry was “inactive”; with `O=C(O)c1nc(Cl)ccc1Cl`, “inactive”. On to `CCCCOC(=O)c1ccccc1C(=O)OCCCC`, for which the result was inactive. Still for that read-out and setting: with `COc1nc(NC(C)C)nc(NC(C)C)n1` the entry was “inactive”; with `CON(C)C(=O)Nc1ccc(Cl)c(Cl)c1`, “inactive”. As for `CNC(=O)ON=CC(C)(C)SC`, the compound was classed as inactive. Regarding `C#CCOS(=O)OC1CCCCC1Oc1ccc(C(C)(C)C)cc1` (stereo not given), the call was inactive. As for `CN(C)C(=S)SSC(=S)N(C)C`, the result was inactive. `Cc1c(F)c(F)c(COC(=O)C2C(/C=C(\Cl)C(F)(F)F)C2(C)C)c(F)c1F` (stereo not given): the concentration at half-maximal activity (AC50) was 2.6 µM (active).

Regarding `CCOC(=O)CC(SP(=S)(OC)OC)C(=O)OCC` (stereo not given), the compound was called inactive. Regarding `Oc1ccccc1-c1ccccc1`, the compound was called inactive. As to `CCc1nn(C)c(C(=O)NCc2ccc(C(C)(C)C)cc2)c1Cl`, the call was inactive.

As to `CCOP(=S)(OCC)SCn1c(=O)oc2cc(Cl)ccc21`, the compound was called inactive.

Source of the values: PubChem BioAssay (EPA / NIEHS).
